Results on seven sequences are retold here after publication PMC8384837, “Expanding the binding specificity for RNA recognition by a PUF domain”.

Common to all, as to assay: yeast three-hybrid, YBZ-1, SC-Leu-His + 0.5 mM 3-AT, 4 days
Common to all, as to conditions: tags: N-Gal4 AD-HA kept; label: inside an RPR1-promoter hybrid RNA with tandem MS2 sites; ssRNA

The target of one assay is PUM1 PUF domain R8-RGR (Homo sapiens, UniProt Q14671 828-1176, N1122R;Y1123G;Q1126R). The procedure, abridged:
(§1)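 Pumilio-1 PUF domain libraries, randomized (NNK) at the three base-contacting residues of each repeat, were co-expressed with matching RNA elements from a centromeric plasmid in strain YBZ-1 (LexA–MS2 coat fusion, HIS3 reporter). Transformants were plated on SC-Leu (input) and SC-Leu-His + 0.5 mM 3-AT (selection) for four days, and repeat regions were PCR-amplified and Illumina-sequenced. The interaction score is the log2 change in variant frequency from input to selection, with pseudocount 1 where absent.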

Another assay concerns the target PUM1 PUF domain R5-RQC (Homo sapiens, UniProt Q14671 828-1176, C1007R;R1008Q;Q1011C). The procedure, abridged:
as §1

For another assay, the target named is PUM1 PUF domain R4-CRS (Homo sapiens, UniProt Q14671 828-1176, N971C;H972R;Q975S). A digest of the protocol: as §1
In a further assay the target is PUM1 PUF domain R5-CTR (Homo sapiens, UniProt Q14671 828-1176, R1008T;Q1011R). A digest of the protocol:
as §1

The next assay deals with PUM1 PUF domain R5-RFD (Homo sapiens, UniProt Q14671 828-1176, C1007R;R1008F;Q1011D). A digest of the protocol:
as §1

A further assay has as its target PUM1 PUF domain R3-TRF (Homo sapiens, UniProt Q14671 828-1176, C935T;Q939F). A digest of the protocol:
as §1

A further assay addresses PUM1 PUF domain R3-GPT (Homo sapiens, UniProt Q14671 828-1176, C935G;R936P;Q939T). A digest of the protocol:
as §1

Another assay addresses PUM1 PUF domain R3-IYL (Homo sapiens, UniProt Q14671 828-1176, C935I;R936Y;Q939L). A digest of the protocol: as §1
A further assay concerns the target PUM1 PUF domain R4-SML (Homo sapiens, UniProt Q14671 828-1176, N971S;H972M;Q975L). The procedure, abridged:
as §1

The target of the next assay is PUM1 PUF domain R5-EFR (Homo sapiens, UniProt Q14671 828-1176, C1007E;R1008F;Q1011R). A digest of the protocol:
as §1

A further assay deals with PUM1 PUF domain R3-LWT (Homo sapiens, UniProt Q14671 828-1176, C935L;R936W;Q939T). The procedure, abridged: as §1
Another assay concerns the target PUM1 PUF domain R3-EWE (Homo sapiens, UniProt Q14671 828-1176, C935E;R936W;Q939E). A digest of the protocol: as §1
The next assay has as its target PUM1 PUF domain R1-TLF (Homo sapiens, UniProt Q14671 828-1176, S863T;R864L;Q867F). A digest of the protocol: as §1
The next assay addresses PUM1 PUF domain R1-RIS (Homo sapiens, UniProt Q14671 828-1176, S863R;R864I;Q867S). A digest of the protocol:
as §1

The target in a further assay is PUM1 PUF domain R1-SLR (Homo sapiens, UniProt Q14671 828-1176, R864L;Q867R). The procedure, abridged:
as §1

The next assay has as its target PUM1 PUF domain R5-DRQ (Homo sapiens, UniProt Q14671 828-1176, C1007D). The procedure, abridged: as §1
The next assay deals with PUM1 PUF domain R5-KRP (Homo sapiens, UniProt Q14671 828-1176, C1007K;Q1011P). A digest of the protocol:
as §1

Another assay has as its target PUM1 PUF domain R5-DHW (Homo sapiens, UniProt Q14671 828-1176, C1007D;R1008H;Q1011W). A digest of the protocol:
as §1

A further assay deals with PUM1 PUF domain R7-KRG (Homo sapiens, UniProt Q14671 828-1176, S1079K;N1080R;E1083G). A digest of the protocol: as §1
In a further assay the target is PUM1 PUF domain R7-TVG (Homo sapiens, UniProt Q14671 828-1176, S1079T;N1080V;E1083G). A digest of the protocol: as §1

PUM1 PUF domain R5-RFD, sequence (Q14671 828-1176 C1007R/R1008F/Q1011D): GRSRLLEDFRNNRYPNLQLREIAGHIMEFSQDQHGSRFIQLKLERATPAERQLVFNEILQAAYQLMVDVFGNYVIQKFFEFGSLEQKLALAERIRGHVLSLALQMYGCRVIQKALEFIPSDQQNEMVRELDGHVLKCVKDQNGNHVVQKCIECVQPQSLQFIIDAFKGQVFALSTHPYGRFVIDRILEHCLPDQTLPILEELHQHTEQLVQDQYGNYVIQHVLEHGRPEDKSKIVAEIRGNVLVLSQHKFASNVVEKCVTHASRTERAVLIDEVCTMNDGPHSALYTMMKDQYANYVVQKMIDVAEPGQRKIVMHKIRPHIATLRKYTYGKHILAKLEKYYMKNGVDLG
PUM1 PUF domain R8-RGR, sequence (Q14671 828-1176 N1122R/Y1123G/Q1126R): as the sequence (Q14671 828-1176 C1007R/R1008F/Q1011D) above, with R180C, F181R, D184Q, N295R, Y296G, Q299R counted along it
PUM1 PUF domain R5-RQC, sequence (Q14671 828-1176 C1007R/R1008Q/Q1011C): as the sequence (Q14671 828-1176 C1007R/R1008F/Q1011D) above, with F181Q, D184C counted along it
PUM1 PUF domain R5-CTR, sequence (Q14671 828-1176 R1008T/Q1011R): as the sequence (Q14671 828-1176 C1007R/R1008F/Q1011D) above, with R180C, F181T, D184R counted along it
PUM1 PUF domain R5-KRP, sequence (Q14671 828-1176 C1007K/Q1011P): as the sequence (Q14671 828-1176 C1007R/R1008F/Q1011D) above, with R180K, F181R, D184P counted along it
PUM1 PUF domain R1-TLF, sequence (Q14671 828-1176 S863T/R864L/Q867F): as the sequence (Q14671 828-1176 C1007R/R1008F/Q1011D) above, with S36T, R37L, Q40F, R180C, F181R, D184Q counted along it
PUM1 PUF domain R1-RIS, sequence (Q14671 828-1176 S863R/R864I/Q867S): as the sequence (Q14671 828-1176 C1007R/R1008F/Q1011D) above, with S36R, R37I, Q40S, R180C, F181R, D184Q counted along it
PUM1 PUF domain R4-CRS, sequence (Q14671 828-1176 N971C/H972R/Q975S): as the sequence (Q14671 828-1176 C1007R/R1008F/Q1011D) above, with N144C, H145R, Q148S, R180C, F181R, D184Q counted along it
PUM1 PUF domain R5-DHW, sequence (Q14671 828-1176 C1007D/R1008H/Q1011W): as the sequence (Q14671 828-1176 C1007R/R1008F/Q1011D) above, with R180D, F181H, D184W counted along it
PUM1 PUF domain R5-DRQ, sequence (Q14671 828-1176 C1007D): as the sequence (Q14671 828-1176 C1007R/R1008F/Q1011D) above, with R180D, F181R, D184Q counted along it

Take “GGCUAGAACUAGUGGAUCCCCCGGCGCCCGGCGGCUCGAGCCCGGGUAAGUGUAAAUAGUCUGCAUGCCGCCGGGCGCCAUGCCUGCAGGUCGACUCUAGAAAACAUG”: the binding signal was 1.23 log2 enrichment (interaction score) with PUM1 PUF domain R8-RGR; 1.84 log2 enrichment (interaction score) with PUM1 PUF domain R5-RQC; 2.69 log2 enrichment (interaction score) with PUM1 PUF domain R4-CRS; 1.1 log2 enrichment (interaction score) with PUM1 PUF domain R5-CTR; 2.18 log2 enrichment (interaction score) in the assay with PUM1 PUF domain R5-RFD; 4.8 log2 enrichment (interaction score) in the assay with PUM1 PUF domain R3-TRF. In addition, the binding signal with PUM1 PUF domain R3-GPT is 2.91 log2 enrichment (interaction score); in the assay with PUM1 PUF domain R3-IYL, 4.44 log2 enrichment (interaction score); in the assay with PUM1 PUF domain R4-SML, 3.12 log2 enrichment (interaction score); with PUM1 PUF domain R5-EFR it was 3.42 log2 enrichment (interaction score); in the assay with PUM1 PUF domain R3-LWT it was 3.77 log2 enrichment (interaction score).
“GGCUAGAACUAGUGGAUCCCCCGGCGCCCGGCGGCUCGAGCCCGGGUAAGUGUAAGUAGUCUGCAUGCCGCCGGGCGCCAUGCCUGCAGGUCGACUCUAGAAAACAUG”: in the assay with PUM1 PUF domain R3-EWE, the binding signal is 4.74 log2 enrichment (interaction score).
“GGCUAGAACUAGUGGAUCCCCCGGCGCCCGGCGGCUCGAGCCCGGGUAAGCGUAAAUAGUCUGCAUGCCGCCGGGCGCCAUGCCUGCAGGUCGACUCUAGAAAACAUG”: the binding signal with PUM1 PUF domain R8-RGR is 2.53 log2 enrichment (interaction score).
On to “GGCUAGAACUAGUGGAUCCCCCGGCGCCCGGCGGCUCGAGCCCGGGUAAGUGUAAAUUGUCUGCAUGCCGCCGGGCGCCAUGCCUGCAGGUCGACUCUAGAAAACAUG”, for which the binding signal in the assay with PUM1 PUF domain R1-TLF is 4.45 log2 enrichment (interaction score); in the assay with PUM1 PUF domain R1-RIS it was 3.81 log2 enrichment (interaction score); with PUM1 PUF domain R1-SLR, 0.57 log2 enrichment (interaction score).
On to “GGCUAGAACUAGUGGAUCCCCCGGCGCCCGGCGGCUCGAGCCCGGGUAAGUGUGAAUAGUCUGCAUGCCGCCGGGCGCCAUGCCUGCAGGUCGACUCUAGAAAACAUG”, for which the values for the binding signal with PUM1 PUF domain R5-DRQ, in the assay with PUM1 PUF domain R5-KRP and with PUM1 PUF domain R5-RFD were 3.23 log2 enrichment (interaction score), 0.17 log2 enrichment (interaction score) and 2.73 log2 enrichment (interaction score), respectively.
As for “GGCUAGAACUAGUGGAUCCCCCGGCGCCCGGCGGCUCGAGCCCGGGUAAGUGUUAAUAGUCUGCAUGCCGCCGGGCGCCAUGCCUGCAGGUCGACUCUAGAAAACAUG”, the binding signal with PUM1 PUF domain R5-RQC is 4.83 log2 enrichment (interaction score); with PUM1 PUF domain R5-DHW it was 3.46 log2 enrichment (interaction score); with PUM1 PUF domain R5-RFD, 4.39 log2 enrichment (interaction score).
As for “GGCUAGAACUAGUGGAUCCCCCGGCGCCCGGCGGCUCGAGCCCGGGUAAGUUUAAAUAGUCUGCAUGCCGCCGGGCGCCAUGCCUGCAGGUCGACUCUAGAAAACAUG”, the binding signal is 2.98 log2 enrichment (interaction score) with PUM1 PUF domain R7-KRG and 4.37 log2 enrichment (interaction score) with PUM1 PUF domain R7-TVG.
